Experimental findings from PubChem BioAssay (NCI) are described below.

The panel holds about 83,000 compounds, 20% with a hit somewhere; the sample as a whole holds those more often.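 In brief: 96-well plates, 48 h treatment, single concentration, percent growth endpoint.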 Values without a mark were called inactive. Calls of active or inactive are those of the source. The calls were made as follows: active = growth percent below 10; inactive = the rest.

Common to all, as to test: NCI-60 one-dose screen, 48 h (100 = growth as untreated, 0 = no growth, -100 = all killed)
Experiment [1] deals with SN12C renal. Conditions: 10 µM unless noted.
The subject of experiment [2] is UO-31 renal. To be noted: 10 µM unless noted.
Experiment [3] has as its system TK-10 renal. Conditions: 10 µM unless noted.
The subject of experiment [4] is ACHN renal. To be noted: 10 µM unless noted.
Experiment [5] deals with CAKI-1 renal. Conditions: 10 µM unless noted.
Experiment [6] concerns A498 renal. Conditions: 10 µM unless noted.
In experiment [7] the test system is MOLT-4 leukemia. Conditions: 10 µM unless noted.
Experiment [8] has as its system SR leukemia. To be noted: 10 µM unless noted.
In experiment [9] the test system is RPMI-8226 leukemia. Conditions: 10 µM.
In experiment [10] the test system is OVCAR-8 ovarian. To be noted: 10 µM unless noted.
Experiment [11] relates to OVCAR-5 ovarian. To be noted: 10 µM unless noted.
In experiment [12] the test system is OVCAR-4 ovarian. To be noted: 10 µM unless noted.
Experiment [13] concerns SK-OV-3 ovarian. To be noted: 10 µM.
For experiment [14], the system named is IGROV1 ovarian. To be noted: 10 µM unless noted.
The subject of experiment [15] is OVCAR-3 ovarian. Conditions: 10 µM unless noted.
Experiment [16] concerns HS 578T breast. To be noted: 10 µM unless noted.
For experiment [17], the system named is NCI/ADR-RES ovarian. Conditions: 10 µM unless noted.
Experiment [18] deals with CCRF-CEM leukemia. To be noted: 10 µM unless noted.

For `C=CC[P+](c1ccccc1)(c1ccccc1)c1ccccc1`, the growth in experiment [1] is 69.7%; in experiment [2], 99.7%; in experiment [3], 78.7%; in experiment [4], 91.2%; in experiment [5], 90.9%; in experiment [6], 81.5%. Moreover, the growth in experiment [7] was 62.5%; in [8], 35.7%; in experiment [9] it was 6.29% (active); in experiment [10] it was 45.8%; in experiment [11], 77%; in experiment [12], 46%. For the same compound, the growth in experiment [13] was 70.8%; in [14], 73.2%; in experiment [15], 32%; in experiment [16], 79.4%; in [17], 112%.
Regarding `CCOC(=O)C1=C(C)N2C(=NC3=C(CCCC/C3=C\c3ccccc3)C2c2ccccc2)S1` (stereo not given), the growth in experiment [1] is 101%; in [2], 91%; in experiment [4], 102%; in [5], 90.2%; in experiment [6] it was 92.3%; in experiment [18] it was 98.3%. In addition, the growth in experiment [7] was 96.4%; in experiment [8], 90.9%; in experiment [9] it was 96.2%; in [10] it was 103%; in experiment [11] it was 94.8%; in experiment [12], 93.4%. In addition, the growth is 88.5% in experiment [13]; 108% in experiment [14]; 107% in experiment [15]; 99.6% in [16]; 101% in [17].
As to `Clc1nc(-c2ccccn2)nc2sc3c(c12)CCCCCC3`, the growth in experiment [1] was 84.9%; in [2], 16.4%; in experiment [4], -20.4% (active); in experiment [5], -65.2% (active); in [6] it was 118%; in [18], 72.4%. Moreover, the growth in [7] is 67.7%; in [8], 66.3%; in [9], 95.5%; in experiment [10], 87.1%; in experiment [11], 108%; in [12] it was 85.7%. In addition, the growth in experiment [13] is 105%; in experiment [14], 89.8%; in experiment [15] it was 108%; in experiment [16], 91.3%; in experiment [17], 89.3%.
Regarding `CCCCCCCCCCCCSC1=CC(=O)C=CC1=O`, the growth in experiment [1] was 55.1%; in experiment [2], 52.8%; in experiment [3], 118%; in experiment [5], 52.6%; in experiment [6] it was 107%; in experiment [18], -10% (active). Also, the growth is 71.5% in experiment [8]; -8.18% (active) in experiment [9]; 35.1% in [10]; 89.7% in experiment [11]; 57.1% in [12]; 82.3% in [13]. The growth in experiment [14] was -26.6% (active); in [15], 73.2%; in experiment [16], 63.8%; in experiment [17] it was 59.8%.
Take `CC(C)(C)[Si](C)(C)OC1[C@@H](CNC(=O)NC(=O)CCl)O[C@@H](n2cnc3c(N)ncnc32)[C@H]1O[Si](C)(C)C(C)(C)C` (stereo not given in full): the growth in experiment [1] is -81.9% (active); in [2], -96.8% (active); in [4], -95.8% (active); in experiment [5] it was -64.8% (active); in [6], -12.9% (active); in [18] it was -46.5% (active). Further, the growth is -58.2% (active) in experiment [8]; -43% (active) in experiment [9]; -47.7% (active) in [10]; -37.5% (active) in experiment [11]; -54.7% (active) in [12]; 92% in experiment [13]. Also, the growth in experiment [14] was -61.8% (active); in experiment [15], -91.5% (active); in [16], -16.9% (active); in experiment [17], -30.4% (active).
`N#Cc1ccc(C(F)(F)F)nc1N1CCC(C(=O)Nc2ccc(Cl)cc2)CC1`: the growth in [1] was 80.3%; in experiment [2] it was 74%; in [4] it was 68.7%; in [5], 73.1%; in experiment [6], 64.2%; in experiment [18] it was 82.5%. For the same compound, the growth was 41% in experiment [7]; 48.3% in [8]; 74.1% in experiment [9]; 75.8% in experiment [10]; 76.9% in [11]; 69.1% in experiment [12]. The growth in [13] was 82.5%; in [14] it was 102%; in [15], 99.4%; in experiment [16] it was 105%; in experiment [17], 72.1%.
Consider `CC[Si](CC)(CC)OC1[C@@H](O[Si](CC)(CC)CC)[C@@H](CNC(=O)NC)O[C@H]1n1cnc2c(NC(=O)Nc3ccccc3)ncnc21` (stereo not given in full), for which the growth was 93.6% in experiment [1]; 40.1% in experiment [2]; 88.4% in experiment [4]; 69% in experiment [5]; 38.6% in experiment [6]; 38.5% in [18]. The growth in experiment [7] is -10.9% (active); in [8], 14.8%; in [9], 3.35% (active); in experiment [10], 92.7%; in experiment [11], 93.6%; in experiment [12], 94.4%. In addition, the growth in [13] is 98.2%; in [14], 73.6%; in experiment [15], 66.6%; in experiment [16] it was 69.9%; in experiment [17] it was 91.8%.
Consider `Brc1ccccc1Nc1ccc2nnc(-c3ccncc3)n2n1`, for which the growth in experiment [1] was 101%; in experiment [2], 82.1%; in [3] it was 114%; in experiment [4], 97%; in [5], 87.1%; in [7], 92.6%. The growth was 61.7% in experiment [8]; 91.1% in experiment [9]; 100% in [10]; 101% in experiment [11]; 104% in [12]; 102% in [13]. The growth in [14] was 93.6%; in [15] it was 103%; in [16], 109%; in experiment [17], 99.8%.
As for `CC(C)(C)[Si](C)(C)OC1[C@@H](COC(N)=O)O[C@@H](n2cnc3c(N)ncnc32)[C@H]1O[Si](C)(C)C(C)(C)C` (stereo not given in full), the growth in experiment [1] is 102%; in experiment [2], 51.9%; in experiment [4], 89.1%; in experiment [5] it was 91.9%; in experiment [6], 106%; in experiment [18], 50.3%. Besides, the growth is -40.1% (active) in experiment [7]; -31.8% (active) in experiment [8]; 21.6% in experiment [9]; 84.9% in [10]; 99.2% in experiment [11]; 96.2% in experiment [12]. The growth in experiment [13] was 91.7%; in experiment [14], 113%; in [15], 75.6%; in experiment [16], 88.5%; in experiment [17] it was 87.4%.
